Experiment: JC-1 mitochondrial signal, unstimulated adipocytes – cell-based, JC-1 fluorescence, 3T3-L1 adipocytes, 24 h, 100 nL compound, profiling panel (AID 1168); note: test concentration not given here
Conditions: JC-1 mitochondrial fluorescence, higher = more signal, called active from +8 up or from −8 down

z-score, inactive:
C=CC[C@@]12N=C(c3ccc(OCCCO)cc3)O[C@@H]1c1ccccc1N(CCS(=O)(=O)c1ccccc1)C2=O 2.23
CN(C)CCCNC(=O)[C@@]1(C)c2ccccc2C(=O)N(Cc2cc(C(F)(F)F)cc(C(F)(F)F)c2)[C@H]1c1ccc(CO)cc1 -0.36
CC(C)NC(=O)[C@@]1(C)c2ccccc2C(=O)N(C(C)C)[C@H]1c1ccc(CO)cc1 -0.527
O=C(N1CCCCC1)[C@@]1(Cc2ccccc2)COC(c2ccc(OCCCO)cc2)=N1 0.987
O=C1C[C@@](C(=O)NCC(F)(F)F)(c2ccc([N+](=O)[O-])cc2)[C@@H](c2ccc(CO)cc2)N1C1CCCCC1 -1.12
O=C1c2ccccc2[C@](Cc2ccccc2I)(C(=O)NCc2ccccc2)[C@H](c2ccc(CO)cc2)N1C1CCCCC1 -0.424
C=CC[C@@]1(C(=O)N2CCCCC2)N=C(c2ccc(OCCCO)cc2)O[C@@H]1c1ccccc1 -0.282
C=CCOC(=O)[C@@H]1[C@H]2C(=O)O[C@H](c3ccccc3)[C@H](c3ccccc3)N2[C@H](c2ccc(OCCOC(=O)[C@H]3C[C@H]4C(=O)N[C@@H](CCCC[N+](C)(C)C)C(=O)N4[C@H]3c3ccc(O)cc3)cc2)[C@@]12C(=O)Nc1ccc(I)cc12 0.178
C[C@H]1ON(c2ccc(C(=O)OC(C)(C)C)cc2)[C@@H](c2ccc(O)cc2)[C@@H]1C(=O)N1C(=O)OC[C@@H]1c1ccccc1 -0.575
Cc1c(NC(=O)/C(C#N)=C/C=C/c2ccccc2[N+](=O)[O-])c(=O)n(-c2ccccc2)n1C -0.0694
CC(C)(C)OC(=O)CC[C@]1(C(=O)NCCN2CCOCC2)N=C(c2ccc(OCCCO)cc2)O[C@H]1c1ccccc1N=[N+]=[N-] 1.21
CCOC(=O)[C@H]1C/C=C/C[C@H](C(=O)OCC)C(=O)O[C@H]2[C@@H](OC)O[C@H](CO)[C@@H](OC(=O)Nc3ccc(OC)cc3)[C@@H]2OC1=O 1.84
O=C1NC(=O)C2C1C=CC(C(O)c1c(F)cccc1Cl)N2Nc1ccccn1 (stereo not given) -0.957
COc1ccc([Si](C)(C)[C@@H]2[C@@H](CCO)O[C@]3(C(=O)N(Cc4cccc(N5C(=O)c6ccccc6Oc6ccccc65)c4)c4ccccc43)[C@H]2C)cc1 0.614
Cc1ccc(S[C@]2(C(=O)NCc3ccccc3)CC(=O)N(C(C)C)[C@@H]2c2ccc(CO)cc2I)cc1 -0.371
CC(C)CCC[C@@H](C)[C@H]1CC[C@@]2(C)C3=C(CC[C@]12C)[C@@]1(C)CC[C@H](OC(=O)c2ccc(Br)cc2)C(C)(C)C1CC3 (stereo not given in full) 0.599
NC(=O)N1C(=O)C2C(C1=O)C1C=C(c3ccc(CO)cc3)C2C(C2CC2)N1Cc1sc2ccccc2c1Cl (stereo not given) 0.189
C=CCN1C(=O)[C@@]2(O[C@@H](CCn3cc([C@H](O)c4ccccc4)nn3)[C@H]([Si](C)(C)c3ccc(OC)cc3)[C@H]2C)c2ccccc21 -0.644
CC1CC/C=C\[C@H]2OC34C=CCN(CCN5CCOCC5)C(=O)[C@H]3N(CCO)C(=O)[C@@H]4C2C(=O)O1 (stereo not given in full) -0.533
C=CCOC(=O)[C@H]1[C@@H]2C(=O)O[C@@H](c3ccccc3)[C@@H](c3ccccc3)N2[C@@H](c2ccc(OCCOC(=O)[C@H]3C[C@H]4C(=O)N[C@@H](Cc5ccccc5)C(=O)N4[C@H]3c3ccc(O)cc3)cc2)[C@]12C(=O)Nc1ccc(I)cc12 -0.118
COc1ccc(C#Cc2ccc3c(c2)[C@]2(C(=O)N3)[C@H](C(=O)N3CCc4cc(OC)c(OC)cc4C3)[C@H]3C(=O)O[C@H](c4ccccc4)[C@H](c4ccccc4)N3[C@@H]2c2ccc(O)cc2)cc1 1.72
O=C1O[C@@H](c2ccccc2)[C@@H](c2ccccc2)N2[C@@H](c3ccccc3OCCO)[C@]3(C(=O)Nc4ccccc43)[C@@H](C(=O)NC[C@H](O)c3ccccc3)[C@H]12 0.305
C[C@]1(C(=O)NC2CC2)c2ccccc2C(=O)N(Cc2ccc(OC(F)(F)F)cc2)[C@H]1c1ccc(CO)cc1 -0.116
NC(=O)NCC#Cc1ccc2c(c1)[C@]1(C(=O)N2)[C@H](C(=O)Nc2nc3ccccc3s2)[C@H]2C(=O)O[C@H](c3ccccc3)[C@H](c3ccccc3)N2[C@@H]1c1ccc(O)cc1 0.588
COc1ccc(CCNC(=O)[C@@]2(Sc3ccc(C)cc3)CC(=O)N(Cc3cc(C(F)(F)F)cc(C(F)(F)F)c3)[C@@H]2c2ccc(CO)cc2I)cc1 -0.208
CN(C)CCCNC(=O)[C@@H]1c2ccccc2C(=O)N(Cc2ccc(OC(F)(F)F)cc2)[C@H]1c1ccc(CO)cc1 -0.463
COCCCNC(=O)[C@@]1(Sc2ccc(C)cc2)CC(=O)N(C2Cc3ccccc3C2)[C@@H]1c1ccc(CO)cc1I -0.0568
CCCCC(CC)C(O)C1C=CC2C(=O)N(c3ccccc3)C(=O)C2N1Nc1ccc([N+](=O)[O-])cc1 (stereo not given) -1.56
CC(C)C(=C=CC[C@@H](O)c1ccccc1OCCO)C[C@@H](O)COCc1ccccc1 0.791
C[C@H]1C2=C3C(CC[C@H]4C(OCc5ccc(F)cc5C(F)(F)F)OC[C@](C)([C@@H]34)N(C(=O)OC(C)(C)C)C2)C2COC(=O)OCC21 (stereo not given in full) -1.06
CCOC(=CC(=O)OC)CC(O)c1cccc(Cl)c1 (stereo not given) 0.0253
COc1cc(OC)c(C(O)C2C=CC3C(=O)N(c4ccccc4)C(=O)C3N2Nc2ccc(C#N)cc2)cc1Br (stereo not given) -0.403
CN(C)CCCNC(=O)[C@@H]1c2ccccc2C(=O)N(CC23CC4CC(CC(C4)C2)C3)[C@H]1c1ccc(CO)cc1 -0.211
COc1cc2c(cc1OC)CN(C(=O)[C@H]1[C@@H]3C(=O)O[C@@H](c4ccccc4)[C@@H](c4ccccc4)N3[C@@H](c3ccc(OCCO)cc3)[C@]13C(=O)Nc1ccc(C#CCCO)cc13)CC2 0.764
COCCOC(=O)N1C(=O)[C@@]2(c3cc(C#CC4=CCCCC4)ccc31)[C@H](c1ccccc1OCCO)N1[C@H](c3ccccc3)[C@H](c3ccccc3)OC(=O)[C@H]1[C@@H]2C(=O)N1CCc2cc(OC)c(OC)cc2C1 3.23

From PubChem BioAssay
